# Test results from PubChem BioAssay (NCI).
# The panel holds about 79,000 compounds, 15% with a hit somewhere; the sample as a whole holds those more often. Unmarked numbers belong to inactive results. Calls of active or inactive are those of the source. Cut-off read from the data, not from the text of the source: active = growth inhibition above about 70%; inactive = the rest.
# Tests used:
# [1] = NCI Yeast Anticancer Drug Screen. Data for the rad52 strain (AID 147);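 note: 0% = growth of vehicle-treated control cultures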; conditions: S. cerevisiae rad52 mutant growth inhibition, stronger effect = higher value
# Method in brief: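 Yeast strain carrying a DNA damage repair alteration was exposed to test compounds. Growth inhibition was measured relative to vehicle-treated controls.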
# [2] = NCI Yeast Anticancer Drug Screen. Data for the wt1 strain (AID 149);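 note: 0% = growth of vehicle-treated wt1 cultures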; conditions: S. cerevisiae wt1 strain (SPY 50644) growth inhibition, stronger effect = higher value
# Method in brief: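 Vehicle-normalised growth inhibition; strain wt1; compound exposure.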
# [3] = NCI Yeast Anticancer Drug Screen. Data for the rad50EPP+ strain (AID 151);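 note: 0% = growth of vehicle-treated control cultures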; conditions: S. cerevisiae rad50 mutant strain, stronger effect = higher value
# Method in brief: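 Yeast strain carrying rad50 alteration (rad50EPP+) exposed to compounds; growth inhibition measured relative to vehicle-treated controls.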
# [4] = NCI Yeast Anticancer Drug Screen. Data for the mgt1 strain (AID 153); conditions: S. cerevisiae mgt1 mutant growth inhibition, stronger effect = higher value
# Method in brief: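 Yeast mgt1 strain (DNA repair/cell-cycle alteration panel) exposed to compounds; growth inhibition measured relative to vehicle-treated controls.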
# [5] = NCI Yeast Anticancer Drug Screen. Data for the rad50 strain (AID 155);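 note: 0% = growth of vehicle-only cultures of the same strain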; conditions: S. cerevisiae rad50 strain growth inhibition, stronger effect = higher value
# Method in brief: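 A DNA repair-deficient yeast mutant serves as the test organism; compound-induced growth inhibition is calculated against vehicle-treated cells.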
# [6] = NCI Yeast Anticancer Drug Screen. Data for the mec2-1 strain (AID 157); conditions: S. cerevisiae mec2-1 strain, stronger effect = higher value
# Method in brief: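 mec2-1 yeast strain, carrying an alteration in DNA damage repair or cell cycle control, was exposed to compounds; growth inhibition was measured relative to vehicle-treated controls.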
# [7] = NCI Yeast Anticancer Drug Screen. Data for the rad14 strain (AID 159);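 note: 0% = growth of vehicle-treated control cultures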; conditions: S. cerevisiae rad14 strain growth inhibition, stronger effect = higher value
# Method in brief: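 Vehicle-treated cultures served as the baseline for growth inhibition of a DNA repair-mutant yeast strain exposed to each compound.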
# [8] = NCI Yeast Anticancer Drug Screen. Data for the sgs1 mgt1 strain (AID 161);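 note: 0% = growth of cultures given vehicle only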; conditions: S. cerevisiae sgs1 mgt1 strain, stronger effect = higher value
# Method in brief: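 Compounds are added to genetically altered yeast, and growth is compared with cultures given vehicle alone to give percent inhibition.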
# [9] = NCI Yeast Anticancer Drug Screen. Data for the CLN2oe strain (AID 163);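 note: 0% = growth of vehicle-only control cultures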; conditions: S. cerevisiae CLN2oe strain, stronger effect = higher value
# Method in brief: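 Yeast cells carrying a defined cell-cycle control alteration were exposed to test compounds. Growth inhibition was scored against vehicle-treated control cultures.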
# [10] = NCI Yeast Anticancer Drug Screen. Data for the cln2 rad14 strain (AID 165);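 note: 0% = growth equal to vehicle treated cultures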; conditions: S. cerevisiae cln2 rad14 strain, stronger effect = higher value
# Method in brief: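 Yeast carrying cln2 and rad14 alterations (cell cycle control and DNA damage repair) were exposed to compounds. Growth inhibition was measured against vehicle-treated controls.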
# [11] = NCI Yeast Anticancer Drug Screen. Data for the bub3 strain (AID 167); conditions: S. cerevisiae bub3 mutant strain, stronger effect = higher value
# Method in brief: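 Inhibition values come from growth of compound-treated mutant yeast normalised to vehicle-treated controls.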
# [12] = NCI Yeast Anticancer Drug Screen. Data for the wt2 strain (AID 169);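 note: 0% = growth of vehicle-treated yeast cultures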; conditions: S. cerevisiae wt2 strain growth inhibition, stronger effect = higher value
# Method in brief: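 Yeast cells were exposed to test compounds, and growth inhibition was measured relative to vehicle-treated controls.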
# [13] = NCI Yeast Anticancer Drug Screen. Data for the mlh1 strain (AID 171);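 note: 0% = growth of vehicle-treated control cultures of the same strain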; conditions: S. cerevisiae mlh1 strain growth inhibition, stronger effect = higher value
# Method in brief: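 Yeast carrying a defined genetic alteration in DNA damage repair or cell cycle control were exposed to test compounds. Growth inhibition was measured relative to vehicle-treated controls.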
# [14] = NCI Yeast Anticancer Drug Screen. Data for the sgs1 strain (AID 173);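 note: 0% = growth of vehicle-only control cultures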; conditions: S. cerevisiae sgs1 mutant, stronger effect = higher value
# Method in brief: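 Yeast mutant strains carrying defined defects in DNA damage repair or cell cycle control were exposed to test compounds. Growth inhibition was scored against vehicle-treated controls.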
# [15] = NCI Yeast Anticancer Drug Screen. Data for the mlh1 rad18 strain (AID 175); conditions: S. cerevisiae mlh1 rad18 strain growth inhibition, stronger effect = higher value
# Method in brief: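 Growth inhibition of the yeast strain was measured after compound exposure and expressed relative to vehicle-treated controls. The strain carries defined defects in DNA damage repair.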
# [16] = NCI Yeast Anticancer Drug Screen. Data for the rad18 strain (AID 177); conditions: S. cerevisiae rad18 mutant growth inhibition, stronger effect = higher value
# Method in brief: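 Yeast carrying a defined DNA damage repair alteration were exposed to compounds. Growth inhibition was expressed relative to vehicle-treated controls.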
# [17] = at 5.0 µM (retest, dose inferred, filed as 0.5)
# [18] = at 50.0 µM (retest, dose inferred, filed as 5.0)
compound,measurement,setting,value
CCCCCCCCCC(=O)N(CCC)CCC,growth inhibition,[1]; at 1.2 µM,-11%
same,growth inhibition,[1]; at 3.7 µM,-15%
same,growth inhibition,[1]; at 11.0 µM,-19%
same,growth inhibition,[1]; at 33.0 µM,42%
same,growth inhibition,[1]; at 100.0 µM,96% (active)
same,growth inhibition,[2]; at 1.2 µM,-10%
same,growth inhibition,[2]; at 3.7 µM,-10%
same,growth inhibition,[2]; at 11.0 µM,-17%
same,growth inhibition,[2]; at 33.0 µM,79% (active)
same,growth inhibition,[2]; at 100.0 µM,98% (active)
same,growth inhibition,[3]; at 1.2 µM,1%
same,growth inhibition,[3]; at 3.7 µM,9%
same,growth inhibition,[3]; at 11.0 µM,11%
same,growth inhibition,[3]; at 33.0 µM,43%
same,growth inhibition,[3]; at 100.0 µM,77% (active)
same,growth inhibition,[4]; at 1.2 µM,-14%
same,growth inhibition,[4]; at 3.7 µM,-20%
same,growth inhibition,[4]; at 11.0 µM,-25%
same,growth inhibition,[4]; at 33.0 µM,0%
same,growth inhibition,[4]; at 100.0 µM,96% (active)
same,growth inhibition,[5]; at 1.2 µM,2%
same,growth inhibition,[5]; at 3.7 µM,-8%
same,growth inhibition,[5]; [17],97% (active)
same,growth inhibition,[5]; at 11.0 µM,-2%
same,growth inhibition,[5]; at 33.0 µM,48%
same,growth inhibition,[5]; [18],96% (active)
same,growth inhibition,[5]; at 50.0 µM,90.9% (active)
same,growth inhibition,[5]; at 100.0 µM,97% (active)
same,growth inhibition,[6]; at 1.2 µM,-4%
same,growth inhibition,[6]; at 3.7 µM,1%
same,growth inhibition,[6]; [17],97% (active)
same,growth inhibition,[6]; at 11.0 µM,-15%
same,growth inhibition,[6]; at 33.0 µM,73% (active)
same,growth inhibition,[6]; [18],98% (active)
same,growth inhibition,[6]; at 50.0 µM,93.3% (active)
same,growth inhibition,[6]; at 100.0 µM,97% (active)
same,growth inhibition,[7]; at 1.2 µM,-9%
same,growth inhibition,[7]; at 3.7 µM,-6%
same,growth inhibition,[7]; at 11.0 µM,-15%
same,growth inhibition,[7]; at 33.0 µM,29%
same,growth inhibition,[7]; at 100.0 µM,97% (active)
same,growth inhibition,[8]; [17],-38%
same,growth inhibition,[8]; [18],56%
same,growth inhibition,[8]; at 50.0 µM,92.9% (active)
same,growth inhibition,[9]; at 1.2 µM,3%
same,growth inhibition,[9]; at 3.7 µM,-2%
same,growth inhibition,[9]; at 11.0 µM,0%
same,growth inhibition,[9]; at 33.0 µM,45%
same,growth inhibition,[9]; at 100.0 µM,98% (active)
same,growth inhibition,[10]; [17],48%
same,growth inhibition,[10]; [18],65%
same,growth inhibition,[10]; at 50.0 µM,91.1% (active)
same,growth inhibition,[11]; at 1.2 µM,-29%
same,growth inhibition,[11]; at 3.7 µM,-27%
same,growth inhibition,[11]; [17],-7%
same,growth inhibition,[11]; at 11.0 µM,-37%
same,growth inhibition,[11]; at 33.0 µM,67%
same,growth inhibition,[11]; [18],73% (active)
same,growth inhibition,[11]; at 50.0 µM,92% (active)
same,growth inhibition,[11]; at 100.0 µM,97% (active)
same,growth inhibition,[12]; at 1.2 µM,-5%
same,growth inhibition,[12]; at 3.7 µM,-2%
same,growth inhibition,[12]; at 11.0 µM,-10%
same,growth inhibition,[12]; at 33.0 µM,49%
same,growth inhibition,[12]; at 100.0 µM,97% (active)
same,growth inhibition,[13]; at 1.2 µM,2%
same,growth inhibition,[13]; at 3.7 µM,-15%
same,growth inhibition,[13]; at 11.0 µM,-13%
same,growth inhibition,[13]; at 33.0 µM,41%
same,growth inhibition,[13]; at 100.0 µM,96% (active)
same,growth inhibition,[14]; at 1.2 µM,-4%
same,growth inhibition,[14]; at 3.7 µM,-9%
same,growth inhibition,[14]; at 11.0 µM,-17%
same,growth inhibition,[14]; at 33.0 µM,73% (active)
same,growth inhibition,[14]; at 100.0 µM,98% (active)
same,growth inhibition,[15]; [17],99% (active)
same,growth inhibition,[15]; [18],99% (active)
same,growth inhibition,[15]; at 50.0 µM,90.3% (active)
same,growth inhibition,[16]; at 1.2 µM,15%
same,growth inhibition,[16]; at 3.7 µM,21%
same,growth inhibition,[16]; at 11.0 µM,15%
same,growth inhibition,[16]; at 33.0 µM,68%
same,growth inhibition,[16]; at 100.0 µM,98% (active)
